# About 410 targets per protein were measured; listed, in parts, are those with the strongest signals and a random draw of the rest.
# B1: Epa9 (Candida glabrata), CAGL0A01386g (protein)
# chain: MGSSHHHHHHSSGLVPRGSHMDITPFAHYPRPEGCSSPPNAVSVGLHMDLYNYPYLYVKNPRTGFTNDTDSDADGETDGDSAGGIEGRAGQCWNPEYQDPNFPRYGYKKYGSFGSSDHVNGKISWDHNEFKEGCKPIMARLPTAYNYPAKITFSNFTMVLSGYFKPKSTGLYKFEIHADDFILFNFGSKNAFECCNREESIDNFGPYVAYAMWPNEADQELEVYLFEDSYYPIRLFYNNRDYHSKFMVGFYPPNTEEITYDFDGYLYMLDDTGNECKDSIRYKTVCDD
# How the values were obtained:
# Assay in all cases: glycan array binding signal (z-score within array); higher = stronger binding
# Settings in all cases: glycan notation: IUPAC condensed, linker removed
# [1] = molecular target: Gal(b1-4)GlcNAc(b1-3)Gal(b1-4)GlcNAc(b1-3)Gal(b1-4)GlcNAc(b1-3)Gal(b1-4)GlcNAc(b1-3)Gal(b1-4)GlcNAc(b1-3)Gal(b1-4)GlcNAc(b1-2)Man(a1-3)[Gal(b1-4)GlcNAc(b1-3)Gal(b1-4)GlcNAc(b1-3)Gal(b1-4)GlcNAc(b1-3)Gal(b1-4)GlcNAc(b1-3)Gal(b1-4)GlcNAc(b1-3)Gal(b1-4)GlcNAc(b1-2)Man(a1-6)]Man(b1-4)GlcNAc(b1-4)GlcNAc
# In short: (§1)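 The binding signal is a Z-score computed within each array. Data were drawn from 3228 arrays in the Consortium for Functional Glycomics database, restricted to those with a known protein sequence. Scores were averaged over arrays of the same protein sequence at different concentrations or buffers, and over linkers, and negative values can be taken as non-binding.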
# [2] = molecular target: Gal3S(b1-4)[Fuc(a1-3)]Glc6S
# In short: as §1
# Gal4S6S(b1-4)GlcNAc = molecular target: Gal4S6S(b1-4)GlcNAc
# In short: as §1
# Gal6S(b1-3)GlcNAc = molecular target: Gal6S(b1-3)GlcNAc
# In short: as §1
# [3] = molecular target: GalNAc(b1-3)Gal(a1-6)Gal(b1-4)Glc
# In short: as §1
# GalNAc(b1-3)GlcNAc = molecular target: GalNAc(b1-3)GlcNAc
# In short: as §1
# GalNAc3S(b1-4)GlcNAc3S = molecular target: GalNAc3S(b1-4)GlcNAc3S
# In short: as §1
# GlcA(b1-6)Gal = molecular target: GlcA(b1-6)Gal
# In short: as §1
# [4] = molecular target: GlcNAc(a1-4)Gal(b1-4)GlcNAc(b1-3)Gal(b1-4)GlcNAc(b1-3)Gal(b1-4)GlcNAc
# In short: as §1
# [5] = molecular target: GlcNAc(b1-6)Gal(b1-4)GlcNAc
# In short: as §1
# GlcNAc(b1-6)GalNAc = molecular target: GlcNAc(b1-6)GalNAc
# In short: as §1
# Kdn(a2-3)Gal(b1-3)GlcNAc = molecular target: Kdn(a2-3)Gal(b1-3)GlcNAc
# In short: as §1
# Kdn(a2-3)Gal(b1-4)GlcNAc = molecular target: Kdn(a2-3)Gal(b1-4)GlcNAc
# In short: as §1
# [6] = molecular target: Man(a1-2)Man(a1-3)[Man(a1-2)Man(a1-6)]Man
# In short: as §1
# [7] = molecular target: Neu5Ac(a2-3)Gal(b1-4)GlcNAc(b1-3)Gal(b1-4)GlcNAc(b1-3)GalNAc
# In short: as §1
# [8] = molecular target: Neu5Ac(a2-3)Gal(b1-4)[Fuc(a1-3)]GlcNAc(b1-3)Gal
# In short: as §1
# [9] = molecular target: Neu5Ac(a2-3)Gal(b1-4)[Fuc(a1-3)]GlcNAc(b1-3)Gal(b1-4)GlcNAc
# In short: as §1
# [10] = molecular target: Neu5Ac(a2-3)Gal(b1-4)[Fuc(a1-3)]GlcNAc(b1-6)[Gal(b1-3)]GalNAc
# In short: as §1
# [11] = molecular target: Neu5Ac(a2-3)[GalNAc(b1-4)]Gal(b1-4)Glc
# In short: as §1
# [12] = molecular target: Neu5Ac(a2-6)Gal(b1-3)GlcNAc(b1-3)[Gal(b1-4)GlcNAc(b1-6)]Gal(b1-4)Glc
# In short: as §1
# [13] = molecular target: Neu5Ac(a2-6)Gal(b1-4)GlcNAc(b1-2)Man(a1-3)[Man(a1-6)]Man(b1-4)GlcNAc(b1-4)GlcNAc
# In short: as §1
# [14] = molecular target: Neu5Ac(a2-6)Gal(b1-4)GlcNAc(b1-3)[Neu5Ac(a2-6)Gal(b1-4)GlcNAc(b1-6)]GalNAc
# In short: as §1
# [15] = molecular target: Neu5Ac(a2-6)Gal(b1-4)GlcNAc(b1-6)[Gal(b1-3)GlcNAc(b1-3)]Gal(b1-4)Glc
# In short: as §1
# [16] = molecular target: Neu5Ac(a2-6)GalNAc(b1-4)GlcNAc
# In short: as §1
# Neu5Gc(a2-6)GalNAc = molecular target: Neu5Gc(a2-6)GalNAc
# In short: as §1
binder,measurement,setting,value
B1,glycan array binding signal (z-score),[1],4.6
same,glycan array binding signal (z-score),[2],-0.318
same,glycan array binding signal (z-score),Gal4S6S(b1-4)GlcNAc,-0.491
same,glycan array binding signal (z-score),Gal6S(b1-3)GlcNAc,-0.361
same,glycan array binding signal (z-score),[3],-0.468
same,glycan array binding signal (z-score),GalNAc(b1-3)GlcNAc,-0.486
same,glycan array binding signal (z-score),GalNAc3S(b1-4)GlcNAc3S,-0.441
same,glycan array binding signal (z-score),GlcA(b1-6)Gal,-0.198
same,glycan array binding signal (z-score),[4],-0.462
same,glycan array binding signal (z-score),[5],0.361
same,glycan array binding signal (z-score),GlcNAc(b1-6)GalNAc,-0.467
same,glycan array binding signal (z-score),Kdn(a2-3)Gal(b1-3)GlcNAc,-0.454
same,glycan array binding signal (z-score),Kdn(a2-3)Gal(b1-4)GlcNAc,-0.394
same,glycan array binding signal (z-score),[6],-0.635
same,glycan array binding signal (z-score),[7],-0.387
same,glycan array binding signal (z-score),[8],-0.474
same,glycan array binding signal (z-score),[9],-0.253
same,glycan array binding signal (z-score),[10],-0.217
same,glycan array binding signal (z-score),[11],-0.447
same,glycan array binding signal (z-score),[12],0.392
same,glycan array binding signal (z-score),[13],-0.06
same,glycan array binding signal (z-score),[14],-0.357
same,glycan array binding signal (z-score),[15],-0.304
same,glycan array binding signal (z-score),[16],-0.519
same,glycan array binding signal (z-score),Neu5Gc(a2-6)GalNAc,-0.467
